Measurements taken from the supplement of paper PMC10849652.
Targets with a hit are over-represented here; the source holds about 7,900 in all. About 0.6% of all pairs of compound and target were hits. Values without a mark were called inactive.

Key:
Assay in all cases: log2 fold change, soluble protein after heating vs DMSO (PISA); higher = thermal stabilisation; K562 cells, 10 uM, 30 min; active = over 0.2 and 3.5 SD of the protein, either way, in both replicates (recomputed)
[1] = compound: CC[C@@H]1C(=O)N(C)c2cnc(Nc3ccc(C(=O)NC4CCN(C)CC4)cc3OC)nc2N1C1CCCC1
How it was run: (§1)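 Thermal stability values are relative to control samples and come from duplicates. They are expressed as log2 fold changes. For measurement, K562 cells (2×10^6 cells/mL) received 10 μM compound for 30 min, and aliquots were heated for 3 min over 48°C-58°C, pooled, and extracted at 4°C in PBS with 0.5% NP-40. Soluble protein, the supernatant after 21,000xg for 90 min, was quantified by TMTpro 16plex LC-MS/MS with equalised channel sums.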

volasertib = compound: CC[C@@H]1C(=O)N(C)c2cnc(Nc3ccc(C(=O)N[C@H]4CC[C@H](N5CCN(CC6CC6)CC5)CC4)cc3OC)nc2N1C(C)C [volasertib]
How it was run: as §1

[2] = compound: CC[C@H](C)N1C=C(C2=C(C=C(C=C21)C3=CN=C(C=C3)N4CCNCC4)C(=O)NCC5=C(C=C(NC5=O)C)C)C
How it was run: as §1

epoxomicin = compound: CC[C@H](C)[C@@H](C(=O)N[C@@H]([C@@H](C)O)C(=O)N[C@@H](CC(C)C)C(=O)[C@]1(CO1)C)NC(=O)[C@H]([C@@H](C)CC)N(C)C(=O)C [epoxomicin]
How it was run: as §1

[3] = compound: CCn1c(C(=O)N(C2CC2)C2CC2)cc2c3c(ncn3C)c(Nc3cc(C)n(C)n3)nc21
How it was run: as §1

[4] = compound: CCn1cc(-c2ccnc3[nH]c(-c4cccc(CN(C)C)c4)cc23)c(-c2ccc(NC(=O)N(C)C)cc2)n1
How it was run: as §1

[5] = compound: CN(C)CC(=O)Nc1ccc2[nH]c(=O)c3ccccc3c2c1
How it was run: as §1

rosiglitazone = compound: CN(CCOC1=CC=C(C=C1)C[C@H]2C(=O)NC(=O)S2)C3=CC=CC=N3 (racemic) [rosiglitazone]
How it was run: as §1

[6] = compound: CN1CCC(CNc2ccc3ncc(-c4cccc(OC(F)(F)F)c4)n3n2)CC1
How it was run: as §1

sotrastaurin = compound: CN1CCN(c2nc(C3=C(c4c[nH]c5ccccc45)C(=O)NC3=O)c3ccccc3n2)CC1 [sotrastaurin]
How it was run: as §1

Tubastatin A = compound: CN1CCc2c(c3ccccc3n2Cc2ccc(C(=O)NO)cc2)C1 [Tubastatin A]
How it was run: as §1

[7] = compound: CNC(=O)C1=CC=CC=C1NC2=NC(=NC=C2Cl)NC3=C(C=C(C=C3)N4CCOCC4)OC
How it was run: as §1

defactinib = compound: CNC(=O)c1ccc(Nc2ncc(C(F)(F)F)c(NCc3nccnc3N(C)S(C)(=O)=O)n2)cc1 [defactinib]
How it was run: as §1

rucaparib = compound: CNCc1ccc(-c2[nH]c3cc(F)cc4c3c2CCNC4=O)cc1 [rucaparib]
How it was run: as §1

encorafenib = compound: COC(=O)N[C@@H](C)CNc1nccc(-c2cn(C(C)C)nc2-c2cc(Cl)cc(NS(C)(=O)=O)c2F)n1 [encorafenib]
How it was run: as §1

[8] = compound: COC(=O)[C@H](CCSC)NC(=O)C1=C(C=C(C=C1)NC[C@H](CS)N)C2=CC=CC=C2
How it was run: as §1

[9] = compound: CN1C2=C(C3=C1C(=O)N(N=C3)CC4=CC(=CC=C4)N)SC(=C2)S(=O)C
How it was run: as §1

saracatinib = compound: CN1CCN(CCOc2cc(OC3CCOCC3)c3c(Nc4c(Cl)ccc5c4OCO5)ncnc3c2)CC1 [saracatinib]
How it was run: as §1

alvocidib = compound: CN1CC[C@H](c2c(O)cc(O)c3c(=O)cc(-c4ccccc4Cl)oc23)[C@H](O)C1 [alvocidib]
How it was run: as §1

[10] = compound: CNc1nc(-c2ccc3c(N)n[nH]c3c2)cc(N2C[C@@H](C(=O)NC3CCCCC3)CC[C@H]2C)n1
How it was run: as §1

Chain of UniProt P30305 (P30305 whole entry, looked up): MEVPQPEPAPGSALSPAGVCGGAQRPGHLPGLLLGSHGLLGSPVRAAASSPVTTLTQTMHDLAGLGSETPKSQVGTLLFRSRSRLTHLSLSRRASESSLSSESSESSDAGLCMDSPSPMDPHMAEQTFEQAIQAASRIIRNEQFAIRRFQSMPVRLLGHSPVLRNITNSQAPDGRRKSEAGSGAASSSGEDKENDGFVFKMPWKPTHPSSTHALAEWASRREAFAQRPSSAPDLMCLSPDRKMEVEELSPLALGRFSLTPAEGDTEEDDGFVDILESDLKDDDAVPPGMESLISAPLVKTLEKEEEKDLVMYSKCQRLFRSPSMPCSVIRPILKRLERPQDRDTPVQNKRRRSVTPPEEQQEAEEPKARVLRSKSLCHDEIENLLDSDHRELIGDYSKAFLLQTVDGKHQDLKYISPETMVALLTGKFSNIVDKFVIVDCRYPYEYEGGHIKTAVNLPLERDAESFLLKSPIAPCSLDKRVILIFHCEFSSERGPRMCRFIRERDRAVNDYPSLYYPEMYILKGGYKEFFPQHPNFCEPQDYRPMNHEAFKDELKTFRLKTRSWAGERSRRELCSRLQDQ
Chain of UniProt P14854 (P14854 whole entry, looked up): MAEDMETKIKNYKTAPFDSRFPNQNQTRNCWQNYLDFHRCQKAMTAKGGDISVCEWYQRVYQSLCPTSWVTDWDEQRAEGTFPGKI
Chain of UniProt Q13901 (Q13901 whole entry, looked up): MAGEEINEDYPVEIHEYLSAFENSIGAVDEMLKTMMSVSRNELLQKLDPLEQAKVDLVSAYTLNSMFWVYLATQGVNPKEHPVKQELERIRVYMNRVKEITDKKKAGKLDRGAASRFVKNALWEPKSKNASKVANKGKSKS
Chain of UniProt P51790 (P51790 whole entry, looked up): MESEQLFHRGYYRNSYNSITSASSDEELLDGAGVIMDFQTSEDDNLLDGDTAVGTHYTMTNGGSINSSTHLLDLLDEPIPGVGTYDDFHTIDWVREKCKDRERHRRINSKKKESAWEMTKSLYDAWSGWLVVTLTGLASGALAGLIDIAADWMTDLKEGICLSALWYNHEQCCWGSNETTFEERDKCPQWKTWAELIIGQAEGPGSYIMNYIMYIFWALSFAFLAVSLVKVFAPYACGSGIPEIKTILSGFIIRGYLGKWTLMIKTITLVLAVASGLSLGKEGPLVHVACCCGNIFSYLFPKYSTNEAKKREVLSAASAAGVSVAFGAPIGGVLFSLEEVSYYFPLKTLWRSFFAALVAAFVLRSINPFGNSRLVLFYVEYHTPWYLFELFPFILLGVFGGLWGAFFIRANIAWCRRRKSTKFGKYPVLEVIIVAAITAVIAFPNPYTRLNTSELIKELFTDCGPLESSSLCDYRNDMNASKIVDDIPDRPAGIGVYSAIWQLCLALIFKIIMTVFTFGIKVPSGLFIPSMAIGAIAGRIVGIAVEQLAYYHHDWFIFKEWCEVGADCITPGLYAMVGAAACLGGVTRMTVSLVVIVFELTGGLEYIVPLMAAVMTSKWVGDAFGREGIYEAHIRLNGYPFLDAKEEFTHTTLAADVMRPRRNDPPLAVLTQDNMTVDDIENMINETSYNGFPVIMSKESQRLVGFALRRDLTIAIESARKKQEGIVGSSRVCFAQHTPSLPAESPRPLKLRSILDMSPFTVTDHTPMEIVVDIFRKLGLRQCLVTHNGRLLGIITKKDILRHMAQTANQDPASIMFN
Chain of UniProt Q96KA5 (Q96KA5 whole entry, looked up): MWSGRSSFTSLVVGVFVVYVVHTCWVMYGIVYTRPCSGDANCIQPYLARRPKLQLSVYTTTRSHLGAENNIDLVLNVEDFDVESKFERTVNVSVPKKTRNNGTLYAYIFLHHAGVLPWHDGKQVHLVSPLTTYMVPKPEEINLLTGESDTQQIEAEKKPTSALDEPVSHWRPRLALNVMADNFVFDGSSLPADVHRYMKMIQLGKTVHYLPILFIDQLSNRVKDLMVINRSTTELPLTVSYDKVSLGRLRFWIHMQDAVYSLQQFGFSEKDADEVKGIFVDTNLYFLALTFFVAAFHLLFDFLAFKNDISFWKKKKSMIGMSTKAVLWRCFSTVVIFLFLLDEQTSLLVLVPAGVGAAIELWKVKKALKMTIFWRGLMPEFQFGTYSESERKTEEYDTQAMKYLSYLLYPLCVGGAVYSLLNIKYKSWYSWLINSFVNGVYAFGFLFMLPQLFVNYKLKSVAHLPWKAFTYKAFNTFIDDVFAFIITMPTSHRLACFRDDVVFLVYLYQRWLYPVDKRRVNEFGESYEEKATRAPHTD
Chain of UniProt Q99653 (Q99653 whole entry, looked up): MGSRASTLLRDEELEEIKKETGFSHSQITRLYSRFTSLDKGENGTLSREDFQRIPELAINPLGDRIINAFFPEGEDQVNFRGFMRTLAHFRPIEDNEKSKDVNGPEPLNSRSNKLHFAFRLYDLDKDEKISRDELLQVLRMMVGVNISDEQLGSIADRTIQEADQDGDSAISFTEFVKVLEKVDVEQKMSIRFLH
Chain of UniProt Q00587 (Q00587 whole entry, looked up): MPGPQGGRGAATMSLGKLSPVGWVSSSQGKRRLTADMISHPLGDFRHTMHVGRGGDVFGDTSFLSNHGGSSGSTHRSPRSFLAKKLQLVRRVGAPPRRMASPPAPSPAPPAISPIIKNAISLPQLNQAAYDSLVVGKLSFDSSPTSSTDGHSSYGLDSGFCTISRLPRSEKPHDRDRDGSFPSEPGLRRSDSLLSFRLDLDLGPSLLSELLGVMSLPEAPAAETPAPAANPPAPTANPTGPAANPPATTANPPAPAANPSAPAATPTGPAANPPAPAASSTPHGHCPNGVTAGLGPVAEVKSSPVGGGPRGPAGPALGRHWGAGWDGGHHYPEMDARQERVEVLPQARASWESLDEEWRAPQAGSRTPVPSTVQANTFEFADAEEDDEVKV
Chain of UniProt P50416 (P50416 whole entry, looked up): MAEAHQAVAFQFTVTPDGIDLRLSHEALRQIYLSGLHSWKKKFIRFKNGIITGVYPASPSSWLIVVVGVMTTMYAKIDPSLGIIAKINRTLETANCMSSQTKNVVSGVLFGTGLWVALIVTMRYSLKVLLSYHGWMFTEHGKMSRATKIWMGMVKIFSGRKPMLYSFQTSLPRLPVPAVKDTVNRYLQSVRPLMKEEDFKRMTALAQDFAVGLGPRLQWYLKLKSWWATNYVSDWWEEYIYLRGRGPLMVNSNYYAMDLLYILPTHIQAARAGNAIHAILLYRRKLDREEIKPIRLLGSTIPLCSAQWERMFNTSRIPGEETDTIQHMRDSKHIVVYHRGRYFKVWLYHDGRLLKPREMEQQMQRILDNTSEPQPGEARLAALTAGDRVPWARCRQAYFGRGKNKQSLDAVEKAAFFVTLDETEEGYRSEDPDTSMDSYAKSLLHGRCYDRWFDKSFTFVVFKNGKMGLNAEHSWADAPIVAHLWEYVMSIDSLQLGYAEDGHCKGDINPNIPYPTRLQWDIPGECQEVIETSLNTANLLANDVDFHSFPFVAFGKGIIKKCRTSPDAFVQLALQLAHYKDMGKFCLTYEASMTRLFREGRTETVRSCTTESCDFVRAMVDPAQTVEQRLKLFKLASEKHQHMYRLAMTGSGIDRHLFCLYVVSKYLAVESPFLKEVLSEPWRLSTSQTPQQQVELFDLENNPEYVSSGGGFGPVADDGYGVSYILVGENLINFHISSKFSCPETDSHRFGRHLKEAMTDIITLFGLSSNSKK

Target | log2 fold change [1] | log2 fold change (volasertib) | log2 fold change [2] | log2 fold change (epoxomicin) | log2 fold change [3] | log2 fold change [4] | log2 fold change [5] | log2 fold change (rosiglitazone) | log2 fold change [6] | log2 fold change (sotrastaurin) | log2 fold change (Tubastatin A) | log2 fold change [7] | log2 fold change (defactinib) | log2 fold change (rucaparib) | log2 fold change (encorafenib) | log2 fold change [8] | log2 fold change [9] | log2 fold change (saracatinib) | log2 fold change (alvocidib) | log2 fold change [10]
C1D (UniProt Q13901) | 0.088 | 0.076 | -0.034 | 0.02 | 0 | -0.021 | -0.127 | -0.008 | 0.096 | 0.005 | 0.079 | 0.001 | 0.042 | -0.005 | 0.009 | 0.091 |  |  |  | 
CPT1A (UniProt P50416) | -0.048 | -0.047 | 0.045 | -0.003 | -0.076 | -0.064 | 0.013 | 0.025 | 0.333 (active) | 0.075 | 0.142 | 0.161 | -0.087 | 0.054 | 0.069 | -0.04 | -0.053 | 0.021 | 0.578 (active) | 0.148
CDC25B isoform 4 (UniProt P30305) | -0.003 | -0.049 | -0.266 | 0.1 | -0.031 | -0.092 | -0.021 | -0.012 | -0.081 | -0.018 |  | -0.019 | -0.25 | 0.054 | -0.059 | 0.087 |  |  | -0.031 | 
CLCN3 isoform 2 (UniProt P51790) | -0.047 | -0.113 | 0.026 | 0.003 | 0.018 | -0.032 | 0.024 | 0.001 | -0.079 | -0.002 | -0.06 | -0.018 | -0.009 | -0.002 | -0.027 | -0.014 | -0.028 | 0.104 | -0.079 | -0.015
CDC42EP1 (UniProt Q00587) | -0.005 | 0.058 | 0.057 | 0.032 | -0.096 | -0.051 | -0.016 | 0.093 | -0.554 (active) | 0.025 | 0.001 | -0.303 | -0.144 | -0.002 | -0.017 | 0.007 | 0.039 | -0.017 | -0.146 | 0.016
COX6B1 (UniProt P14854) | 0.036 | 0.023 | -0.013 | 0.333 | 0.046 | -0.014 | -0.081 | 0.013 | 0.038 | -0.012 | -0.069 | 0.015 | -0.023 | 0.022 | -0.043 | 0.008 | -0.054 | 0.024 | 0.039 | -0.061
CHP1 (UniProt Q99653) | -0.069 | -0.036 | 0.033 | 0.061 | -0.006 | -0.007 | 0.063 | -0.005 | -0.028 | 0.068 | 0.041 | 0.085 | -0.006 | 0.068 | -0.016 | 0.021 | 0.034 | -0.09 | -0.046 | -0.219
CLPTM1L (UniProt Q96KA5) | -0.067 | -0.185 | 0.005 | 0.013 | 0.009 | -0.051 | 0.023 | 0.054 | -0.188 | -0.013 | -0.008 | -0.057 | -0.042 | -0.011 | 0.021 | 0.043 | -0.023 | 0.11 | 0.008 | -0.099
